Experiment [1] in a line: Wnt pathway potentiators raising nuclear beta-catenin – imaging, WNT3A-conditioned medium, mouse C2C12, NPC library, primary screen (AID 1117326). Also: reference of the scale not given here. As to conditions: stronger effect = higher value.
Experiment [2] is described as follows: stimulators of insulin release from INS-1E, primary screen, cell-based, 5 mM glucose, NPC library (AID 1117329;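 active = compound raises insulin release from rat beta cells at 5 mM glucose, no numeric limit stated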; also: reference of the scale not given here). As to conditions: rat INS-1E insulin secretion, at 10 µM, stronger effect = higher value.
The nature of experiment [3]: growth inhibition of GSK3B-pretreated HCT116 cells – cell-based, CellTiter-Glo, 0.2 to 20 µM (AID 1117336;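 active = compounds lowering colon cancer cell viability after pretreatment blocking the GSK3B kinase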). As to conditions: HCT116 viability after GSK3B inhibitor, at 20 µM, stronger effect = higher value. In general terms: In ATP-based viability assays light output follows the ATP content of the culture.
Experiment [4] in a line: inhibition of endothelial tube formation, primary screen, imaging, VEGF stimulated, CD31 staining, tube area, NPC library (AID 1117340;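 active = compound that reduces growth-factor-driven endothelial tube area in a mixed cell culture, no cutoff stated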). The conditions noted are these: VEGF-stimulated ADSC/ECFC co-culture, at 10 µM, stronger effect = higher value.
Experiment [5] can be described thus: GLP1 release stimulators, primary, NCI-H716, NPC library (AID 1117341;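 active = compound raises GLP1 secretion from the human gut endocrine cells, with no numeric limit stated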; also: reference of the scale not given here). As to conditions: NCI-H716 cells, at 10 µM, stronger effect = higher value.
Experiment [6] in a line: HCT116 colon cancer cell growth inhibition, primary screen, CellTiter-Glo luminescence, NPC library (AID 1117342;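 active = compounds that lower survival of HCT116 colon cancer cells in the luminescence readout, no numeric limit stated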). The conditions noted are these: at 20 µM (top of the series).
Experiment [7] is described as follows: reduced SW480 viability measured with CellTiter-Glo, NPC library, primary (AID 1117343;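 active = compounds that lower viability of the colon cancer cells in the luminescence readout, with no numeric limit stated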). The conditions noted are these: CellTiter-Glo luminescence; at 20 µM (top of the series).
Experiment [8] is described as follows: NPC library primary testing for decreased DLD-1 cell viability via CellTiter-Glo (AID 1117346;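 active = compounds that lower survival of DLD-1 colon cancer cells in the luminescence readout, no cutoff given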). As to conditions: DLD-1 viability, CellTiter-Glo luminescence; at 20 µM (top of the series).

Data on 16 compounds can be found in PubChem BioAssay.

Structures are written as SMILES. Calls of active or inactive are those of the source. Rule as the data show it, unless noted: active = nuclear beta-catenin stimulation mostly above about 4.2% (no sharp cut-off); inactive = mostly below about 10%.

For `COc1cc(/C=C/C(=O)O[C@H]2CC[C@]34C[C@]35CC[C@]3(C)[C@@H]([C@H](C)CCC=C(C)C)CC[C@@]3(C)[C@@H]5CC[C@H]4C2(C)C)ccc1O`, the nuclear beta-catenin stimulation in experiment [1] (at 10 µM) is -1.5% (inactive); in experiment [1] (stimulation, at 2 µM), -1.7%. For the same compound, the insulin secretion stimulation in experiment [2] was 7.6% (inactive). The viability decrease in experiment [3] is 2.6% (inactive). Besides, in experiment [4], the tube area decrease is -12.4% (inactive). Also, the GLP1 secretion stimulation in experiment [5] is 0.5% (inactive). In addition, the inhibition of viability in experiment [6] is 10% (inactive). Further, the viability decrease (inhibition) in experiment [7] was -10.1% (inactive); in experiment [8] it was -6.9% (inactive).

Take `COC(=O)C1=C(C)NC(COC(N)=O)=C(C(=O)OC(C)C)C1c1cccc(Cl)c1Cl` (centres undefined): the nuclear beta-catenin stimulation in experiment [1] (at 10 µM) was 35.5% (inactive); in experiment [1] (stimulation, at 2 µM), 0.7%. Besides, the insulin secretion stimulation in experiment [2] is 8.1% (inactive). For the same compound, the viability decrease in experiment [3] is 94.6% (active). Moreover, the tube area decrease in experiment [4] was 23.2% (inactive). In addition, the GLP1 secretion stimulation in experiment [5] is 0.3% (inactive). Also, in experiment [6], the inhibition of viability is 99.8% (active). Also, the results for the viability decrease (inhibition) in experiment [7] and in experiment [8] were 123% (active) and 68.5% (active), respectively.

As to `CC(C)[C@H]1CC[C@H](C)C[C@H]1O`, the nuclear beta-catenin stimulation in experiment [1] (at 10 µM) is -2.2% (inactive); in experiment [1] (stimulation, at 2 µM), -0.8%. Moreover, in experiment [2], the insulin secretion stimulation is 2.4% (inactive). The viability decrease in experiment [3] is 2% (inactive). Also, the tube area decrease in experiment [4] is -11.4% (inactive). Further, in experiment [5], the GLP1 secretion stimulation is 7.7% (inactive). Further, the inhibition of viability in experiment [6] was 8.8% (inactive). The viability decrease (inhibition) is 17.2% (inactive) in experiment [7] and 5.7% (active) in experiment [8].

Consider `O=C(O)C(Cc1cc(I)c(O)c(I)c1)c1ccccc1` (centres undefined), for which the nuclear beta-catenin stimulation in experiment [1] (at 10 µM) is 1.5% (inactive); in experiment [1] (stimulation, at 2 µM), 0.8%. Also, the insulin secretion stimulation in experiment [2] was -0.6% (inactive). Moreover, in experiment [3], the viability decrease was 36.8% (inactive). The tube area decrease in experiment [4] is -29.6% (inactive). Besides, in experiment [5], the GLP1 secretion stimulation was -0.7% (inactive). Besides, the inhibition of viability in experiment [6] was 40.4% (inactive). In addition, the viability decrease (inhibition) is 50.4% (active) in experiment [7] and 14.4% (inactive) in experiment [8].

On to `CC(C)(C)CC(=O)OCC(=O)[C@@]1(O)CC[C@H]2[C@@H]3CCC4=CC(=O)C=C[C@]4(C)[C@H]3[C@@H](O)C[C@@]21C`, for which the nuclear beta-catenin stimulation in experiment [1] (at 10 µM) was 3% (inactive); in experiment [1] (stimulation, at 2 µM) it was 0.9%. Besides, the insulin secretion stimulation in experiment [2] is 0% (inactive). Further, the viability decrease in experiment [3] was -93.8% (inactive). Also, the tube area decrease in experiment [4] is 10.8% (inactive). In addition, the GLP1 secretion stimulation in experiment [5] was 3.3% (inactive). Besides, the inhibition of viability in experiment [6] is 20.7% (inactive). The results for the viability decrease (inhibition) in experiment [7] and in experiment [8] were 57.4% (active) and 13.2% (inactive), respectively.

Turning to `COc1cc2nc(Cl)nc(N)c2cc1OC`, the nuclear beta-catenin stimulation in experiment [1] (at 10 µM) was 0.1% (inactive); in experiment [1] (stimulation, at 2 µM), -1.5%. Also, the insulin secretion stimulation in experiment [2] was 2.8% (inactive). In experiment [3], the viability decrease is 13.3% (inactive). Also, the tube area decrease in experiment [4] was 9.3% (inactive). The GLP1 secretion stimulation in experiment [5] was 0.6% (inactive). Further, the inhibition of viability in experiment [6] is 22.3% (inactive). Besides, the figures for the viability decrease (inhibition) in experiment [7] and in experiment [8] were -4.5% (inactive) and 21.8% (inactive), respectively.

On to `Cc1cc(O)c(C(C)C)cc1Cl`, for which the nuclear beta-catenin stimulation in experiment [1] (at 10 µM) was -0.5% (inactive); in experiment [1] (stimulation, at 2 µM) it was 1.2%. In experiment [2], the insulin secretion stimulation is -0.9% (inactive). In addition, the viability decrease in experiment [3] is 36.1% (inactive). Moreover, the tube area decrease in experiment [4] is -10.5% (inactive). Further, the GLP1 secretion stimulation in experiment [5] was 29.3% (active). The inhibition of viability in experiment [6] was -9.5% (inactive). In addition, the viability decrease (inhibition) is 22% (inactive) in experiment [7] and 19.5% (inactive) in experiment [8].

Turning to `O=c1[nH]c2ccccc2c(=O)n1CCCl`, the nuclear beta-catenin stimulation in experiment [1] (at 10 µM) was 3.3% (inactive); in experiment [1] (stimulation, at 2 µM), 1.4%. Further, the insulin secretion stimulation in experiment [2] was 1.3% (inactive). Besides, the viability decrease in experiment [3] was 41.6% (inactive). Further, the tube area decrease in experiment [4] was -18.9% (inactive). In addition, the GLP1 secretion stimulation in experiment [5] was 2.8% (inactive). The inhibition of viability in experiment [6] is 30.4% (inactive). For the same compound, the values for the viability decrease (inhibition) in experiment [7] and in experiment [8] were 50.6% (active) and 20.2% (inactive), respectively.

In the case of `C[C@@]12CCC[C@H]1[C@@H]1CC[C@H]3C[C@@H](O)CC[C@]3(C)[C@H]1CC2`, the nuclear beta-catenin stimulation in experiment [1] (at 10 µM) was 3% (inactive); in experiment [1] (stimulation, at 2 µM) it was -0.1%. For the same compound, the insulin secretion stimulation in experiment [2] is -1% (inactive). The viability decrease in experiment [3] was 65.4% (active). In addition, in experiment [4], the tube area decrease is -28.4% (inactive). The GLP1 secretion stimulation in experiment [5] was 4% (inactive). In addition, the inhibition of viability in experiment [6] was -11.6% (inactive). For the same compound, the viability decrease (inhibition) in experiment [7] was 121% (active); in experiment [8], 103% (active).

On to `C=CCNc1nc(NCC=C)nc(N2CCN(C(c3ccc(F)cc3)c3ccc(F)cc3)CC2)n1`, for which the nuclear beta-catenin stimulation in experiment [1] (at 10 µM) was 0.3% (inactive); in experiment [1] (stimulation, at 2 µM), -1%. Further, the insulin secretion stimulation in experiment [2] was -0.6% (inactive). In experiment [3], the viability decrease is 50.3% (active). The tube area decrease in experiment [4] was 17.9% (inactive). Besides, in experiment [5], the GLP1 secretion stimulation was -3.9% (inactive). Further, the inhibition of viability in experiment [6] was 49.1% (inactive). In addition, the viability decrease (inhibition) was 56.9% (active) in experiment [7] and 49.4% (inactive) in experiment [8].

As to `COC(=O)/C=C(/C)N`, the nuclear beta-catenin stimulation is 0.7% (inactive) in experiment [1] (at 10 µM) and 2.2% in experiment [1] (stimulation, at 2 µM). Further, the insulin secretion stimulation in experiment [2] was -0.8% (inactive). In addition, in experiment [3], the viability decrease was 17.3% (inactive). In addition, the tube area decrease in experiment [4] is -6% (inactive). For the same compound, the GLP1 secretion stimulation in experiment [5] is 2.3% (inactive). Besides, in experiment [6], the inhibition of viability was -17.5% (inactive). Moreover, the viability decrease (inhibition) in experiment [7] is 2.9% (inactive); in experiment [8] it was -8.3% (inactive).

Consider `NC(=O)CC[C@@H](N)C(=O)O`, for which the nuclear beta-catenin stimulation is 2.1% (inactive) in experiment [1] (at 10 µM) and 3.8% in experiment [1] (stimulation, at 2 µM). The insulin secretion stimulation in experiment [2] was -0.7% (inactive). In addition, the viability decrease in experiment [3] was -14.2% (inactive). Also, in experiment [4], the tube area decrease was 15.2% (inactive). Besides, the GLP1 secretion stimulation in experiment [5] was -0.1% (inactive). The inhibition of viability in experiment [6] was 2.55% (inactive). Besides, the viability decrease (inhibition) in experiment [7] is 11.4% (inactive); in experiment [8], -7.9% (inactive).

`COC(=O)c1ccc(NC(C)=O)cc1OC`: the nuclear beta-catenin stimulation in experiment [1] (at 10 µM) is -0.5% (inactive); in experiment [1] (stimulation, at 2 µM), -1.4%. The insulin secretion stimulation in experiment [2] was -1.4% (inactive). Further, the viability decrease in experiment [3] is 13.4% (inactive). Besides, the tube area decrease in experiment [4] is -3.1% (inactive). The GLP1 secretion stimulation in experiment [5] was -1.8% (inactive). The inhibition of viability in experiment [6] was 1.7% (inactive). Besides, the viability decrease (inhibition) in experiment [7] was -18.6% (inactive); in experiment [8] it was -4.9% (inactive).

Take `Cc1ccc2c(Br)cc(Br)c(O)c2n1`: the nuclear beta-catenin stimulation was 43% (active) in experiment [1] (at 10 µM) and 5.5% in experiment [1] (stimulation, at 2 µM). Also, the insulin secretion stimulation in experiment [2] was 2.4% (inactive). In experiment [3], the viability decrease was 91% (active). Also, the tube area decrease in experiment [4] is 106% (active). For the same compound, the GLP1 secretion stimulation in experiment [5] was -1.3% (inactive). Also, the inhibition of viability in experiment [6] is 79.2% (active). In addition, the viability decrease (inhibition) in experiment [7] was 90.3% (active); in experiment [8], 93.3% (active).

For `O=C(O)c1[nH]n(-c2ccc(S(=O)(=O)O)cc2)c(=O)c1N=Nc1ccc(S(=O)(=O)O)cc1`, the nuclear beta-catenin stimulation in experiment [1] (at 10 µM) was 1.7% (inactive); in experiment [1] (stimulation, at 2 µM) it was -1.1%. The insulin secretion stimulation in experiment [2] is 2.7% (inactive). Further, in experiment [3], the viability decrease was -3.9% (inactive). The tube area decrease in experiment [4] is -8.4% (inactive). Further, the GLP1 secretion stimulation in experiment [5] is -3% (inactive). Besides, the inhibition of viability in experiment [6] was 4.2% (inactive). The viability decrease (inhibition) in experiment [7] was -14% (inactive); in experiment [8], 6.5% (inactive).

For the compound `CC(=O)Oc1ccc(C2(c3ccc(OC(C)=O)cc3)C(=O)Nc3ccccc32)cc1`, the nuclear beta-catenin stimulation was 1.7% (inactive) in experiment [1] (at 10 µM) and 0.9% in experiment [1] (stimulation, at 2 µM). In addition, the insulin secretion stimulation in experiment [2] was -2.1% (inactive). The viability decrease in experiment [3] was 32.6% (inactive). In addition, in experiment [4], the tube area decrease is 51.8% (active). In experiment [5], the GLP1 secretion stimulation was 4% (inactive). Further, in experiment [6], the inhibition of viability was 39% (inactive). For the same compound, the viability decrease (inhibition) in experiment [7] is 15.8% (inactive); in experiment [8] it was 49.1% (inactive).
